# Screens: PubChem BioAssay, National Center for Advancing Translational Sciences (NCATS)
# BAZ2B inh = qHTS Assay for Inhibitors of BAZ2B; AlphaScreen BAZ2B-H3K14Ac peptide displacement; Potency, µM (titrated, usually from 114 µM), without a hit: at the highest dose activity change, negative = inhibition, usual class: inhibitors; actives 4.4% (n = 360,000); AID 504333, 2011; also: % is scaled to controls: 0 for no effect and ±100 for the full control effect; nearly all actives have a fitted effect of over 60% in size
#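 Inhibition is scored as reduced AlphaScreen emission. The BAZ2B/b-H3(5-23)K14Ac complex (50 nM each) in PBS pH 7.4, 0.01% Tween-20 meets compound (up to 110 uM) for 30 min at RT before bead addition.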
# JMJD2A Tudor inh = qHTS Assay for Inhibitors of JMJD2A-Tudor Domain; Lysine-specific demethylase 4A (Homo sapiens), O75164; actives 4.4% (n = 390,000); Potency, µM (titrated, usually from 114 µM), for the others: top-dose activity change, negative = inhibition, usual class: inhibitors; AlphaScreen JMJD2A-Tudor / H3K4me3 peptide binding; also: % is scaled to controls: 0 for no effect and ±100 for the full control effect; nearly all actives have a fitted effect of over 50% in size
# G9a inh = qHTS Assay for Inhibitors of Histone Lysine Methyltransferase G9a; Potency, µM (doses to about 102 µM), for inactives: at the highest dose activity, negative = inhibition, hits mostly inhibitors; Histone-lysine N-methyltransferase EHMT2 (Homo sapiens), Q96KQ7; G9a H3K9 monomethylation, AlphaScreen, 2 h; AID 504332, 2011; actives 8.8% (n = 350,000); also: % is scaled to controls: 0 for no effect and ±100 for the full control effect; nearly all actives have a fitted effect of over 75% in size
# Target sequence (Q96KQ7 913-1193 limits assumed): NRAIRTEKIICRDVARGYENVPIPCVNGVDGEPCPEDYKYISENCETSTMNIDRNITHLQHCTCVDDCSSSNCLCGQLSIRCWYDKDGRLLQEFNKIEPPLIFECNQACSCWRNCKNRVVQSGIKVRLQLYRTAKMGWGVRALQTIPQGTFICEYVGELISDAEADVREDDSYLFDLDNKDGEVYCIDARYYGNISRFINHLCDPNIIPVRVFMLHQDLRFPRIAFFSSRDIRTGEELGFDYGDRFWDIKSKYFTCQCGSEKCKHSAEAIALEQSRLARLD
#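 G9a (20 nM) was preincubated 15 min with compound, then reacted 2 h at room temperature with 500 nM biotin-H3K9 peptide and 20 µM SAM. Monomethyl-H3K9 detected by AlphaScreen using anti-H3K9me1 antibody.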
# PLK1 PBD inh = qHTS for Inhibitors of PLK1-PDB (polo-like kinase 1 - polo-box domain): Primary Screen. Plk1 PBD binding of FITC phosphopeptide, fluorescence polarization. Potency, µM, without a hit: max response, negative = inhibition, hits mostly inhibitors. actives 2.8% (n = 360,000). AID 720504, 2013; also: series mostly up to about 57 µM; % is scaled to controls: 0 for no effect and ±100 for the full control effect; nearly all actives have a fitted effect of over 65% in size
# HP1b binding inh = HTS for Inhibitors of HP1-beta Chromodomain Interactions with Methylated Histone Tails; Chromobox protein homolog 1 (Homo sapiens), P83916; AlphaScreen HP1-beta / biotin-H3K9me3 peptide binding; Potency, µM (top dose mostly 114 µM), without a hit: at the highest dose activity change, negative = inhibition, usual class: inhibitors; actives 0.56% (n = 390,000); also: nearly all actives have a fitted effect of over 70% in size
# Target sequence (P83916 whole entry, looked up): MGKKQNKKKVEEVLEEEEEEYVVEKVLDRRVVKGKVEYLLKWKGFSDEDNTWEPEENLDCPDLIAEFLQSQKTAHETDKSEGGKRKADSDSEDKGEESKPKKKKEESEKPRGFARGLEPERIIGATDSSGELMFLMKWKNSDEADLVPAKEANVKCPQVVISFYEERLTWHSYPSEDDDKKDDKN
#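 HP1-beta protein (50 nM final) preincubated 30 min at room temperature with biotinylated H3(1-18)K9me3 peptide (50 nM) in PBS pH 7.4, 0.01% Tween-20, then compound added for 30 min. AlphaScreen streptavidin donor/nickel chelate acceptor beads (10 ug/mL final), 30 min dark, luminescence read.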
# Sfp PPTase inh = qHTS Assay for Inhibitors of Bacillus subtilis Sfp phosphopantetheinyl transferase (PPTase); Potency, µM, for inactives: largest response in the series, negative = inhibition, actives largely listed as inhibitors; Biochemical Sfp PPTase activity, qHTS; AID 1490, 2009; actives 3.5% (n = 310,000);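 also: the enzyme is Sfp with the accession as filed and its product quenches rhodamine fluorescence; 0% = enzyme reaction without inhibitor and -100% = no enzyme wells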
#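 Fluorescence-quenching assay with 15 nM Sfp, 5 uM rhodamine-CoA and 12.5 uM BHQ-2-labelled ybbR peptide in pH 7.6 Hepes/MgCl2 buffer. Enzyme was pre-incubated with compound for 15 min at room temperature. Rate was taken from the 30-min fluorescence change (525/598 nm).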
# Active calls of the source: *; u = inconclusive; x = not tested or not shown; [ ] = another dose, or the depositor's remark. An excerpt weighted towards active compounds, which were near 12% of everything screened. Calls follow the shape of the dose curve; as a rule, active = well fitted curve in the direction sought with a large enough effect; inconclusive = small, poorly fitted or top-dose-only effect, or another doubt; inactive = no such curve, though single readings can be large; an effect the other way counts as inactive or inconclusive. Potency is read from the fitted curve at half-maximal effect.
SMILES,BAZ2B inh,JMJD2A Tudor inh,G9a inh,PLK1 PBD inh,HP1b binding inh,Sfp PPTase inh
CN1C/C(=C/c2ccncc2)C(=O)/C(=C/c2ccncc2)C1,-35%,0%,50µM*,-9%,36%,2%
NCCC[C@@H](CC(=O)N[C@@H]1CCNC[C@H]1C(=O)N[C@H](CC(=O)N[C@@H](CCC(=O)O)CC(=O)O)Cc1ccccc1)NC(=O)C[C@H](CO)NC(=O)[C@@H]1CNCC[C@H]1N,x,x,x,x,x,-3%
Nc1nc(CSCc2ccccc2)nc(N2CCOCC2)n1,u,u,-20%[59 µM],-21%,19%,28µM*
CCCCn1c(N)c(N(CCC(C)C)C(=O)c2ccc([N+](=O)[O-])s2)c(=O)[nH]c1=O,6%,-21%,79µM*,-10%,-5%,x
COc1cc(C(=S)N2CCOCC2)cc(OC)c1OS(=O)(=O)c1ccc(NC(C)=O)cc1,-6%,-18%,-31%[59 µM],-2%,19%,3%
C=CCc1cc(OC)c(O)c(C(=O)NCCO)c1,x,x,-5%[12.7 µM],x,x,-17%
Cc1nc2ccc(S(=O)(=O)CCC(=O)Nc3ccc(C(C)C)cc3)cc2s1,-13%,-18%,-4%[59 µM],x,5%,x
O=C(Nc1cccc(CNCCc2c[nH]c3ccccc23)c1)c1ccccc1Cl,50µM*,45µM*,28µM*,-8%,1%,u
Cc1ccc(/C=C2\C(=O)NC(=O)N2C)o1,-33%,-15%,35µM*,-8%,26%,40µM*
Cc1ccc(C(=O)Nc2ccc(Cl)cn2)cc1,-2%,4%,16%,3%,28%,5%
O=C(/C=C/c1ccco1)c1ccc(O)cc1,u,x,u,x,x,22µM*
O=C(NNC(=O)c1nc2ccccc2[nH]1)OCc1ccccc1,x,-3%,x,x,73%,x
CN(C/C=C\c1ccccc1)Cc1cccc2ccccc12,x,x,-4%[12.7 µM],x,x,-10%
CCOc1ccc(C(=O)OCC(=O)N(Cc2ccccc2)Cc2ccccc2)cc1OC,4%,6%,-3%[12.7 µM],6%,30%,x
CN(CC(=O)Nc1ccc(N2CCOCC2)cc1)C(=O)CSc1ccc(F)cc1,-8%,u,13µM*,-23%,-6%,x
CCOC(=O)N1CCC(N2CCN(S(=O)(=O)CC)CC2)CC1,-31%,4.5µM*,u,0%,u,-22%
O=C(c1cc(-c2ccc(Cl)c(Cl)c2)on1)N1CCCCCC1,15%,16%,-13%,0%,18%,-7%
CC1=NN(c2ccccc2)C(=O)/C1=C/N(C)C,u,-11%,x,-10%,31%,-3%
C/C(=N\NC(=O)C(N)=O)c1cccc([N+](=O)[O-])c1,u,u,u,-4%,33%,-20%
Cc1ccc(NC(=O)c2cncc(Br)c2)cc1S(=O)(=O)N(C)C,3%,13µM*,13%,15µM*,u,-22%
COc1cc(/C=C2\C(=N)N3N=C(N4CCOCC4)SC3=NC2=O)ccc1OC(=O)c1ccccc1,50µM*,u,20µM*,27µM*,-15%,-26%
COc1ccc(C(=O)N2CCN(Cc3cc(OC)ccc3OC)CC2)cc1,u,50µM*,32µM*,2%,u,u
COCCC(=O)N1CCC(Oc2ccc(C(=O)N(C)C(C)c3ccon3)cc2)CC1 (stereo not given),-3%,u,9%,27µM*,-5%,4%
CCN(CC)Cc1ccc(Nc2ccnc3cc(Cl)ccc23)cc1O,x,x,-33%[2.33 µM],x,x,-11%
COCCCNCCCOc1ccc(C(C)(C)c2ccccc2)cc1,45µM*,6.3µM*,2.8µM*,-3%,u,56µM*
SMILES,BAZ2B inh,JMJD2A Tudor inh,G9a inh,PLK1 PBD inh,HP1b binding inh,Sfp PPTase inh
O=C(CSc1nc2scc(-c3ccccc3)c2c(=O)[nH]1)NC1CCCCC1,3%,x,16%,x,x,-6%
Cc1ccc(S(=O)(=O)NC(CC(=O)N2CCOCC2)c2ccco2)cc1 (stereo not given),12%,-28%[11.4 µM],-33%[59 µM],30µM*,-1%,7%
CN(C(=O)CSc1nnc(-c2ccc(F)cc2)n1C)C1CCS(=O)(=O)C1 (stereo not given),x,-8%,x,-3%,23%,x
CCCCC(=O)NC1=C(C(=O)OC)SCC1,u,u,4.5µM*,-9%,-4%,-1%
Cc1ccc2cc(C3CC(c4cccs4)=NN3S(C)(=O)=O)c(Cl)nc2c1 (stereo not given),-21%,-2%,2%,4%,47%,3%
c1ccc(Oc2ccccc2-c2cc(NCCc3cccnc3)n3nccc3n2)cc1,x,x,x,-4%,x,x
C=C1/C(=C\C=C2/CCC[C@]3(C)[C@@H]([C@H](C)/C=C/[C@@H](O)C4CC4)CC[C@@H]23)C[C@@H](O)C[C@@H]1O,x,x,-2%[12.7 µM],x,x,-6%
Cc1ccccc1C(=O)N1CCC(C(=O)N(CC(C)C)c2c(N)n(CC(C)C)c(=O)[nH]c2=O)CC1,4%,-14%,15%[12.7 µM],3%,28%,x
Cc1cc(C)c2cc(C#N)c(N3CCCC3)nc2c1,66%,39%[11.4 µM],-37%[12.7 µM],-25%,84%,45µM*
O=c1cnc2cnc(OCc3ccccc3)nc2n1CCc1ccccc1,x,x,1%[12.7 µM],x,x,-29%
COc1cccc(-c2ccc3c(c2)O[C@@H](CN(C)C(=O)C2CCOCC2)[C@H](C)CN([C@H](C)CO)S3(=O)=O)c1,x,x,x,5%,x,x
COc1ccccc1CNC(=O)CCS(=O)(=O)c1cccs1,15%,-15%,45µM*,-14%,29%,-12%
COC(=O)[C@@H]1C[C@H]1[C@@H](NC(=O)c1cc(C)nn1C)c1ccccc1,x,x,x,x,x,9%
CCOc1cc(CNC(=O)c2ccc3c(c2)N(C)C(=O)C2CCCCN32)ccc1OC (stereo not given),-14%,-12%,1%[59 µM],x,19%[57 µM],x
CCCCn1c(N)c(N(CCC(C)C)C(=O)CSc2nncn2-c2ccccc2)c(=O)[nH]c1=O,u,-2%,7.9µM*,3%,30%,x
O=C(CN1C(=O)NC2(CCCC2)C1=O)NNC(=O)c1ccc(Br)cc1,9%,3.2µM*,4%,-1%,35%,x
CC(Sc1ccc2c(c1)OCCO2)C(=O)Nc1ccc(N2CCOCC2)cc1 (stereo not given),-10%,-7%,50µM*,u,24%,2%
Cc1ccc(NC(=O)Nc2cccs2)c(C)c1,-32%,-18%,u,x,23%,x
